Reference: PubChem BioAssay AID1508600 (Functional Genomics Laboratory (NCATS/FGL), 2020)
About 3,700 (7%) of roughly 53,000 sequences were called active.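 Rule for the calls: active = gene knockdowns whose robust z-score for IL-1 alpha signal is at least 2 or at most -2, so actives lie on both sides; inactive = the rest.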 The full list was thinned out, with actives kept by preference.

Assay: Components of the Cytosolic LPS Sensing Pathway: Gene Identification via Genome-wide siRNA Screen;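 note: robust z of the log signal after scaling to non-targeting control siRNA wells of the plate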
Settings: RAW264.7 macrophages, IL-1a HTRF, actives lie on both sides, screened at 100 nM (by protocol), cells primed 5 h with Pam3CSK4 first
Method in brief: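 Three distinct siRNAs per gene were tested singly at 100 nM in RAW264.7 macrophages. Following Pam3CSK4 priming and 24 hour LipidA transfection, IL-1a secretion was read by HTRF.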

For CGUGAUUUCAUGCUGUGGCTT against Tal2, which z-score is on record?
Its z-score is -2.19 (active).

Which z-score does the source give for GGACCAAAAGGAAAAUCCATT against Kcnj6 here?
Its z-score is -1.05 (inactive).

With GGAUUGUCAGAAAUCCUGATT against Adat2 as the sequence, how does the z-score read?
The z-score was -1.22 (inactive).

With GCCACUGAUGUAAGGCUCATT against Lurap1l as the sequence, how does the z-score read?
The z-score was 0.871 (inactive).

With GGGAGCAAAGAGGAACAGCTT against Fis1 as the sequence, how does the z-score read?
The z-score was -0.73 (inactive).

Which z-score does the source give for GGUGGACAAGGCAAUACAGTT against Mmp20 here?
The z-score was 4.46 (active).

For GGAAGGAACCGUUCUAUAATT against Serpinc1, which z-score is on record?
Its z-score is 0.221 (inactive).

For GGAUGAAUGCAGCUUCCAUTT against Myh14, which z-score is on record?
Its z-score is 2.35 (active).

For GGGACGUAAAUCAAAUGAATT against P2ry12, which z-score is on record?
Its z-score is 0.096 (inactive).

With GCGGCACUUUAUCAUUAUCTT against Hint3 as the sequence, how does the z-score read?
Its z-score is 0.398 (inactive).

Which z-score does the source give for GCAUUUGGGCAACGAGAUGTT against Nr5a1 here?
Its z-score is -1.3 (inactive).

Which z-score does the source give for CCGAGGACUAUUUGAAACGTT against Mrtfa here?
Its z-score is -1.46 (inactive).

With GGAUCUGAAAAAAUUAAGCTT against Stat2 as the sequence, how does the z-score read?
The z-score was 0.65 (inactive).

Which z-score does the source give for GUGGAAGACUUCACCGGACTT against Arxes1 here?
The z-score was 2.01 (active).

With GGGUGUCACAAAAUAAAAUTT against Sigirr as the sequence, how does the z-score read?
Its z-score is -0.245 (inactive).

With GGCAAGGAUAAGACAGUAGTT against Hs3st3b1 as the sequence, how does the z-score read?
The z-score was -0.354 (inactive).

With GGUGCACUCUGUCAGUUCATT against Col27a1 as the sequence, how does the z-score read?
Its z-score is -0.352 (inactive).

For GGGCAAGGAGACAGAAUUCTT against Fgf18, which z-score is on record?
Its z-score is 0.927 (inactive).

Which z-score does the source give for GGGCAUAUUCACGAUCAAUTT against Fut2 here?
Its z-score is 1.43 (inactive).

With GGCAAGCACAAUGAUCAUUTT against Trappc11 as the sequence, how does the z-score read?
The z-score was -2.36 (active).

For GCAGGUCACUUUCUAGAGATT against Srsf3, which z-score is on record?
The z-score was -2.25 (active).

Which z-score does the source give for GGAACAUUGACCAGAUAGUTT against Ankrd44 here?
The z-score was -1.44 (inactive).

With CCUCUGUUAUGGUAAUUCUTT against Olfr1323 as the sequence, how does the z-score read?
The z-score was -0.371 (inactive).

For GGCAAAGCAACAAUAUCUATT against Cct7, which z-score is on record?
Its z-score is -0.809 (inactive).

For GACCACAAUAUUGAGGAUCTT against Zfp119b, which z-score is on record?
The z-score was -0.329 (inactive).

With GGGACAAUUCUGGAUUAAATT against 9330155M09Rik as the sequence, how does the z-score read?
Its z-score is -0.639 (inactive).

With CCAGAUGUCGGCAGAUAACTT against Pold4 as the sequence, how does the z-score read?
The z-score was 0.446 (inactive).

Which z-score does the source give for GCAUUUAUAAUUGCUGAACTT against Cbx1 here?
Its z-score is -0.637 (inactive).

Which z-score does the source give for GCAGACAAAGAUCCUAUGCTT against Atp2b3 here?
Its z-score is -2.27 (active).

Which z-score does the source give for CCCAGGACGACGACUUUUUTT against Pnmal1 here?
Its z-score is -0.0664 (inactive).

With GGGCAAUGUUUGUCACUAATT against Akr1b10 as the sequence, how does the z-score read?
The z-score was 1.55 (inactive).

Which z-score does the source give for GGUUGACCUGUGCUUUUCGTT against Arr3 here?
The z-score was -0.625 (inactive).

With “UGUUGUUUUACCUGUGCCUTT against Gm10283” as the sequence, how does the z-score read?
Its z-score is -1.14 (inactive).

Which z-score does the source give for GGAACCAACCAGGAGAAAUTT against Ms4a4d here?
The z-score was -2.58 (active).

For GCAUCAAAAUCGGUUUCUGTT against Lkaaear1, which z-score is on record?
The z-score was 0.759 (inactive).

Which z-score does the source give for UUUCGAGCUGAUCCAUGAGTT against Tbata here?
Its z-score is 1.19 (inactive).

Which z-score does the source give for GGUUAAGUUCCUCUGGAACTT against Pnliprp2 here?
Its z-score is -0.0719 (inactive).

For CCACAUCCUGACUACUACATT against Sumo2, which z-score is on record?
The z-score was -1.14 (inactive).

With GGCAUAUGCCAGUAUCGGUTT against Defb8 as the sequence, how does the z-score read?
The z-score was -0.595 (inactive).

For GGCUUUAGGAAGAUCCUUGTT against Ilf2, which z-score is on record?
The z-score was -0.538 (inactive).

For CCAUUUAUAUCAGGCAUCATT against Lrit1, which z-score is on record?
Its z-score is -0.647 (inactive).

For CCUGGAGUUAGUUUGACAGTT against Atf4, which z-score is on record?
The z-score was -0.042 (inactive).

With AAAGCGCAUUCACAAAAAUTT against Olfr1453 as the sequence, how does the z-score read?
Its z-score is 0.197 (inactive).

Which z-score does the source give for GGAGGAUGAGGAUUUUGAUTT against Spsb3 here?
Its z-score is 2.16 (active).

For GCUAGGACUACAGCUGGGATT against Snrnp48, which z-score is on record?
Its z-score is -2.56 (active).

Which z-score does the source give for GCAAGUAGCAUCUCUGAUUTT against Nfs1 here?
The z-score was 1.03 (inactive).

For GGAAGGAUCUAAUCUUUUUTT against Vamp2, which z-score is on record?
The z-score was 1.56 (inactive).

For CCUAAACUACAGGAAUUUATT against D830014E11Rik, which z-score is on record?
Its z-score is -0.0293 (inactive).

For GGAUCAAUUCUAGAAUCAGTT against Runx3, which z-score is on record?
Its z-score is 0.586 (inactive).

With GGUGACUUGCUUUAGAAAATT against Tnfaip8l1 as the sequence, how does the z-score read?
Its z-score is 0.184 (inactive).

With GCAUGUCGUCUGAGAAAGUTT against Pgr as the sequence, how does the z-score read?
The z-score was -0.748 (inactive).

For GCUACCUCAACAUGGAUGCTT against Pcca, which z-score is on record?
The z-score was 1.16 (inactive).

For GGUUGAAUCCUAAGAAUGUTT against Edc3, which z-score is on record?
Its z-score is 0.39 (inactive).

For GCCAAACUUAGCGUGCUCATT against Dgkk, which z-score is on record?
The z-score was 0.607 (inactive).

Which z-score does the source give for GCAAUAUGUGACAAACUUCTT against Ptpn22 here?
The z-score was 2.06 (active).

For GGUGAGUAUAUUCAAGUUATT against Ndor1, which z-score is on record?
Its z-score is 4.36 (active).

For GGAUGAAGAAACAAGAAAGTT against Tmc1, which z-score is on record?
The z-score was -2.46 (active).

With GCAAUUUUAGUUGGUGGAATT against Ddx24 as the sequence, how does the z-score read?
Its z-score is -0.112 (inactive).

With GGCGGAUUGAAUAAGAAGGTT against Pfn2 as the sequence, how does the z-score read?
The z-score was -0.517 (inactive).

For CAUCGUGUGAAACUGGAGATT against Carmil3, which z-score is on record?
The z-score was 0.608 (inactive).

For GGAGCUUUCUCAAGAUUCATT against Arid1a, which z-score is on record?
Its z-score is 0.263 (inactive).

With GGCCUAUUUGUUUUUGAAATT against Mthfd2 as the sequence, how does the z-score read?
The z-score was 1.45 (inactive).

With GGAGAUUCUGUGCAAUGCATT against Dnajc12 as the sequence, how does the z-score read?
The z-score was -0.0758 (inactive).

Which z-score does the source give for GGAAUGAAAAACCUACAUGTT against Cxcl13 here?
The z-score was 0.453 (inactive).

With CGAGGAGUGGUAUUUUUACTT against Slc34a1 as the sequence, how does the z-score read?
Its z-score is 0.0248 (inactive).

For GCUAGGAGAACCUACAUACTT against Adcy4, which z-score is on record?
The z-score was -0.368 (inactive).

Which z-score does the source give for GACUGCUUCCUUCUGACUGTT against Olfr399 here?
The z-score was -0.575 (inactive).

With GGAGAAAACUUAGAUUACCTT against Ppil4 as the sequence, how does the z-score read?
The z-score was 2.15 (active).

Which z-score does the source give for GGUCAUCCGAGAUUUCACCTT against Elavl3 here?
Its z-score is -0.944 (inactive).
